# Compounds with a hit are over-represented: about 1.1% of the library has one in this group of screens.
# OPRM1-OPRD1 ag: OPRM1-OPRD1 heterodimerization agonism. P35372+P41143. cells, luminescence. activation, % at 9.3 µM. 0.3% of 340,000 active; in the data active means activation above about 18%
# Target sequence (P35372 whole entry, looked up): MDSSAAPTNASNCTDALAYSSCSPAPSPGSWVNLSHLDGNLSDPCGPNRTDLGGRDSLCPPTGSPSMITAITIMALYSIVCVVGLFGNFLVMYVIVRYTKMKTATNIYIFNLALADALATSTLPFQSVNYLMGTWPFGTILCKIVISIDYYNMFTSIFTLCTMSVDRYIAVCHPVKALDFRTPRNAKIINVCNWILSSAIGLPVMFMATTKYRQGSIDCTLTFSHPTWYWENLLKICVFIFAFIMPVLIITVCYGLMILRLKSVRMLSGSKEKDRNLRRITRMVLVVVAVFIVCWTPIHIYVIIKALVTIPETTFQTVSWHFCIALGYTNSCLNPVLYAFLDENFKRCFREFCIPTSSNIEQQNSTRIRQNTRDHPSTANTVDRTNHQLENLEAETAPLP
# Target sequence (P41143 whole entry, looked up): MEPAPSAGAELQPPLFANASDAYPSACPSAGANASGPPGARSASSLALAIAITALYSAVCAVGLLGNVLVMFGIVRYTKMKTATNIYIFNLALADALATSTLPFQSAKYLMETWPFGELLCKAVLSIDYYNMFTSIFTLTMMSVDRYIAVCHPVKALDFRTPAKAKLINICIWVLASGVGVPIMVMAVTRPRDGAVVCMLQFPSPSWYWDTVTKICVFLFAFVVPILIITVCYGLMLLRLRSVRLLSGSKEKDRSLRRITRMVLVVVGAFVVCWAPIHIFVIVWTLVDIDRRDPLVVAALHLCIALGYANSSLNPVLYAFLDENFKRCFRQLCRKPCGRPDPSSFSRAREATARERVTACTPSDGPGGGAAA
# MOR-DOR inv ag-1: mu-delta opioid heterodimer inverse agonism; cell-based MOR-DOR heterodimer luminescence; inhibition, % at 9.3 µM; AID 504357; 0.21% of 340,000 active; P35372+P41143; in the data active means inhibition above about 22%, passing the limit was not always enough
# HTR5A ag ctr: HTR5A agonism, opioid heterodimer counter-screen; P47898; HTR5A agonist assay, luminescence, cell-based; activation, % at 9.3 µM; 0.61% of 340,000 active; in the data active means activation mostly above about 9.5%, no sharp cut-off; inactive means mostly below about 7.6%
# HTR5A inv ag: HTR5A inverse agonism, opioid heterodimer counter-screen. P47898. HTR5A cell line, luminescence. inhibition, % at 9.3 µM. 0.083% of 340,000 active. AID 504634; in the data active means inhibition mostly above about 23%, no sharp cut-off; inactive means mostly below about 18%
# MOR-DOR inv ag-2: counter-screen for HTR5A inverse agonists: OPRM1-OPRD1 heterodimerization inverse agonism; shares compounds with HTR5A inv ag; U2OS counter-screen cells, complementation luminescence; inhibition, % at 9.3 µM; 190 tested, under 10 active
# HTR5A inv conf: confirmation of human HTR5A inverse agonists; 190 tested, under 10 active; HTR5A-expressing cells, inverse agonism, luminescence; shares compounds with HTR5A inv ag; inhibition, % at 9.3 µM
# Numbers stand for hits; . = inactive; / = no result shown. Unless noted, how the calls were made is not given here.
SMILES,OPRM1-OPRD1 ag,MOR-DOR inv ag-1,HTR5A ag ctr,HTR5A inv ag,MOR-DOR inv ag-2,HTR5A inv conf
O=c1[nH]n2c(=O)c3c([nH]c2c1N=Nc1cccc(Cl)c1)CCCC3,.,.,.,42.4,.,.
COc1ccc(-c2noc(CNS(=O)(=O)c3ccc(NC(C)=O)cc3)n2)cc1OC,.,.,.,.,/,/
O=C(Nc1nnc(-c2ccccc2)o1)c1nc2ccccc2s1,.,.,.,41,.,.
O=[N+]([O-])c1ccc(S(=O)(=O)Nc2cccc(-c3ccc(N4CCOCC4)nn3)c2)cc1,.,.,.,42.5,.,.
COc1cccc(C(=O)Nc2ccc(N3CCN(C(=O)c4cccs4)CC3)cc2)c1,.,.,.,33,.,.
O=[N+]([O-])c1ccc(/C=N/Nc2ccc3ccccc3c2)o1,.,.,.,28,.,.
Cc1ccc(C(=O)NC(=S)Nc2ccc(Oc3ccc(Cl)cc3)cc2)cc1,.,.,.,.,/,/
COc1ccc(NC(=O)CN2CCOCC2)cc1S(=O)(=O)N1CCCCC1,.,.,.,.,/,/
OC1(c2ccc(F)cc2)CN(c2ccccc2)C2=[N+]1CCS2 (stereo not given),.,.,.,.,/,/
O=[N+]([O-])c1ccc(/C=N/N/C(=N/c2ccccn2)c2ccccn2)cc1,.,.,.,.,/,/
OCC[C@H]1C[C@@H](O)[C@H](O)[C@@]2(Cc3ccccc3CO2)O1,.,.,.,.,/,/
COc1cccc(CCc2nnc(CCC(=O)N(C)C3CC(C)(C)NC(C)(C)C3)o2)c1,.,.,.,.,/,/
COCCN(C(=O)c1ccccc1Oc1ccccc1)c1c(N)n(CC(C)C)c(=O)[nH]c1=O,.,.,.,34.7,.,.
CCn1c(-c2ccc(-c3ccccc3)cc2)c[nH]c1=S,.,.,.,33.4,.,.
COC(=O)c1ccccc1NC(=O)CCCN1C(=O)C(c2ccccc2)Oc2cccnc21 (stereo not given),.,.,.,.,/,/
CCC1(C)Cc2ccccc2-c2c1c(=O)n(-c1ccc(C)cc1)c1nnnn21 (stereo not given),.,.,.,40,.,.
Cc1ccc(C(C)C)c(OCC(O)CNC2CCCC2)c1 (stereo not given),.,.,.,.,/,/
O=[N+]([O-])c1ccc(/C=N/Nc2nc(NCc3ccccc3)nc(N3CCOCC3)n2)cc1,.,.,.,.,/,/
CCOc1cc(/C=N/NC(=O)c2cccs2)cc([N+](=O)[O-])c1O,.,.,.,24.6,54.9,.
Cc1cc(C)c(COc2ccc(/C=N/n3c(C)n[nH]c3=S)cc2)c(C)c1,.,.,.,36.8,.,.
N=C1C=CC(=C(c2ccc(N)cc2)c2ccc(N)cc2)C=C1,.,.,.,31,.,.
C[C@H](/C=C/[C@@]1(O)[C@H](C)C[C@H](O)CC1(C)C)O[C@@H]1O[C@H](CO)[C@@H](O)[C@H](O)[C@H]1O,.,.,.,.,/,/
Cc1c(N2C(=O)/C(=C/c3ccc(N(C)C)cc3)N(C)C2=S)c(=O)n(-c2ccccc2)n1C,.,.,.,28.8,.,.
N#CC1=C(N)Oc2c(ccc3cccnc23)C1c1ccccc1 (stereo not given),.,.,.,33,.,.
Cc1ccc(NC(=S)N/N=C2/CCCCc3ccccc32)cc1,.,.,.,44,.,.
SMILES,OPRM1-OPRD1 ag,MOR-DOR inv ag-1,HTR5A ag ctr,HTR5A inv ag,MOR-DOR inv ag-2,HTR5A inv conf
C=CCn1c(CCn2c3ccccc3c3ccccc32)n[nH]c1=S,.,.,.,.,/,/
CCOc1ccccc1C1c2[nH]c3ccccc3c2C[C@H]2C(=O)N(C3CCN(Cc4ccccc4)CC3)CC(=O)N12 (stereo not given in full),.,.,.,.,/,/
O=[N+]([O-])c1ccc(N/N=C/c2cccc(O)c2O)c(S(=O)(=O)N2CCOCC2)c1,.,.,.,48,.,.
CCOC(=O)C1(CC2CC2)CCN(Cc2cn[nH]c2-c2ccccc2)CC1,.,.,.,.,/,/
O=[N+]([O-])c1cccc(/C=N/Nc2nc(NCc3ccccc3)nc(N3CCOCC3)n2)c1O,.,.,.,88,.,.
CC(=O)N1c2ccccc2-c2nc3ccccc3n2C1C (stereo not given),.,.,.,32,.,.
COc1ccc2nccnc2c1[N+](=O)[O-],.,.,.,.,/,/
N#CC(=C=[N-])c1nc2ccccc2nc1-[n+]1cccc(NC(=O)c2ccccc2)c1,.,.,.,.,/,/
CCCN(CC(=O)Nc1ccccc1C)C(=O)c1ccc(C(=O)c2ccccc2)cc1,.,.,.,.,/,/
CC(C)CN(C)C(=O)CCc1nnc(Cc2cccc(C(F)(F)F)c2)o1,.,.,.,.,/,/
CSCCC(=O)N1CCC(n2nccc2NC(=O)CCc2ccccc2)CC1,.,.,.,.,/,/
CC(=O)c1ccc(N2CCN(C(=O)c3ccc(C(=O)c4ccccc4)cc3)CC2)cc1,.,.,.,.,/,/
C/C=C(\C)CN1CCC(Oc2cc(C(=O)NC3CC3)ccc2OC)CC1,.,.,.,.,/,/
Cc1ccc2ccc(C(Nc3cccc(C(F)(F)F)c3)c3cccnc3)c(O)c2n1 (stereo not given),.,.,.,89,.,.
O=C(c1ccccc1)N(C(=O)c1ccccc1)N1CCCC1,.,.,.,.,/,/
O=C(O)c1ccc2nc(-c3ccco3)c(-c3ccco3)nc2c1,.,.,.,.,/,/
Cn1c(N=Nc2ccc(N3CCOCC3)cc2)[n+](C)c2ccccc21,.,.,.,36.6,.,.
COCCn1c(SCC(=O)NNC(=O)c2cc(Cl)ccc2OC)nnc1-c1ccncc1,.,.,.,43,.,.
O=[N+]([O-])c1cc(/C=N/N/C(=N/c2ccccn2)c2ccccn2)ccc1O,.,.,.,24.4,.,.
COc1ccc(-c2nc(CN3CCC(c4ccccc4)CC3)c(C)o2)cc1OC,.,.,.,.,/,/
O=C(CN1CCN(S(=O)(=O)c2ccc(Cl)cc2)CC1)NC1CCCC1,.,.,.,.,/,/
O=S(=O)(CCNC1CC1)NC1CCCCC1,.,.,.,.,/,/
CCO[C@@H]1OC(C(=O)N2CCN(Cc3ccccc3)CC2)=C[C@H](c2ccc(Br)cc2)[C@H]1CCCO,.,.,.,36.6,.,.
COc1ccc(OC)c2sc(N(CCN(C)C)C(=O)/C=C/c3cccs3)nc12,.,.,.,.,/,/
O=[N+]([O-])c1ccc(N/N=C/c2ccc(O)c(O)c2O)c(S(=O)(=O)N2CCOCC2)c1,.,.,.,27,.,.
COCCNc1nc(-c2ccc(OC)cc2)c(-c2ccc(OC)cc2)s1,.,.,.,.,/,/
Cc1ccc(-c2cccc(NC(=O)C3C(C(=O)O)[C@@H]4C=C[C@H]3C4)c2)o1 (stereo not given in full),.,.,.,.,/,/
CCOC(=O)CCNC(=O)N1CCCC(Cc2ccccc2)(C(=O)OCC)C1 (stereo not given),.,.,.,24,.,.
CCCc1cc(=O)oc2c(CNc3ccc(OCC)cc3)c(O)ccc12,.,.,.,.,/,/

# Source: PubChem BioAssay
